We go through 13 molecules from PubChem BioAssay (NCI).

About 83,000 compounds went through this panel and 20% of them were active in at least one assay; those are over-represented in the sample as a whole.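 Note: values are percent growth. 100 is the growth of untreated cells, values between 100 and 0 indicate rising inhibition; between -100 and 0 indicates cell death.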 Unmarked numbers belong to inactive results. Active and inactive are the calls of the source. Rule for the calls: active = growth percent below 10; inactive = the rest.

Among the test systems are DU-145 prostate; K-562 leukemia; MALME-3M melanoma; MDA-MB-231 breast; RXF 393 renal; SF-268 CNS; SF-295 CNS; SF-539 CNS; UACC-257 melanoma; M14 melanoma.
Experiment in all cases: NCI-60 one-dose screen, 48 h (100 = growth as untreated, 0 = no growth, -100 = all killed)
What all share (details): 10 µM unless noted

For the molecule `N#Cc1c(-c2ccc(Cl)cc2)nc(SCC(=O)NC2=NN=C(c3ccccc3)CS2)[nH]c1=O`, the growth in the test with DU-145 prostate is 105%; in the test with K-562 leukemia, 42.4%; in the test on MALME-3M melanoma, 75%; in the test on MDA-MB-231 breast, 78.1%; with RXF 393 renal, 84.5%; in the test on SF-268 CNS, 91.4%. The growth in the test with SF-295 CNS was 107%; in the test with SF-539 CNS, 91.4%; in the test on UACC-257 melanoma, 84%; with M14 melanoma it was 72.3%.
Consider `O=CC1(C2(C=O)c3ccccc3-c3ccccc32)c2ccccc2-c2ccccc21`, for which the growth with DU-145 prostate is -63.3% (active); in the test with K-562 leukemia, -13.6% (active); with MALME-3M melanoma, -71.8% (active); with MDA-MB-231 breast, -12.5% (active); with RXF 393 renal, -61.4% (active); in the test on SF-268 CNS, -46.9% (active). For the same molecule, the growth with SF-295 CNS is -59.8% (active); with SF-539 CNS it was -64.5% (active); in the test with UACC-257 melanoma, -76.1% (active); in the test with M14 melanoma, -67.1% (active).
As for `O=C(O)/C(=C\c1ccc(Cl)cc1)c1ccc(Cl)cc1`, the growth in the test with DU-145 prostate was 107%; in the test with K-562 leukemia, 43.8%; in the test on MALME-3M melanoma, 81.5%; with MDA-MB-231 breast, 92.9%; with RXF 393 renal, 78.8%; in the test on SF-268 CNS, 96.5%. The growth in the test on SF-295 CNS was 118%; in the test with SF-539 CNS, 95.2%; in the test on UACC-257 melanoma, 85.8%; in the test with M14 melanoma, 95.8%.
In the case of `COc1cc(-n2cc(-c3cc(O)c(C/C=C(\C)CCC=C(C)C)c(O)c3)nn2)cc2c1O[C@]1(C)CC[C@@H](O)C(C)(C)[C@H]1C2`, the growth is 30.6% with DU-145 prostate; 3.36% (active) in the test with K-562 leukemia; -0.848% (active) with MALME-3M melanoma; -30.7% (active) in the test on MDA-MB-231 breast; -60.6% (active) with RXF 393 renal; 20.9% in the test on SF-268 CNS. The growth was -53% (active) in the test with SF-295 CNS, -40.4% (active) in the test with SF-539 CNS, 27.4% with UACC-257 melanoma and -17.5% (active) in the test on M14 melanoma.
As to `CS(=O)(=O)Nc1cc(-c2ccc3ncnc(Nc4ccc5c(cnn5Cc5ccccn5)c4)c3c2)cnc1Cl`, the growth with DU-145 prostate was 90%; in the test on K-562 leukemia it was 92.1%; with MALME-3M melanoma, 39.5%; with MDA-MB-231 breast, 71.5%; in the test on RXF 393 renal, 72.8%; in the test on SF-268 CNS, 51.5%. Moreover, the growth in the test on SF-295 CNS was 91.5%; in the test with SF-539 CNS it was 69.9%; in the test with UACC-257 melanoma, 88.1%; in the test on M14 melanoma it was 75.5%.
On to `O=C(CSc1nc2ccc([N+](=O)[O-])cc2[nH]1)Nc1ccc(F)cc1`, for which the growth in the test with DU-145 prostate was 66.8%; with K-562 leukemia it was 42.1%; with MALME-3M melanoma it was 36.3%; in the test with MDA-MB-231 breast, 80.3%; in the test with RXF 393 renal, 87.8%; in the test with SF-268 CNS, 68.8%. Moreover, the growth in the test with SF-295 CNS was 52.1%; in the test with SF-539 CNS, 79.8%; with UACC-257 melanoma, 44.5%; with M14 melanoma, 59.9%.
For `O=C1c2cccnc2C(=O)c2c1c(C(=O)NCCn1ccnc1)c1ccccn21`, the growth in the test with DU-145 prostate was 29.9%; in the test with K-562 leukemia, 29.3%; with MALME-3M melanoma it was -68.8% (active); with MDA-MB-231 breast, 13.6%; in the test with RXF 393 renal, 59.7%; with SF-268 CNS, 23.6%. Also, the growth in the test with SF-295 CNS was 29.5%; in the test on SF-539 CNS, 9.99% (active); in the test on UACC-257 melanoma, -29% (active); with M14 melanoma, 7.17% (active).
As to `Cc1ccc(-c2nc3nc(-c4ccc(F)cc4)nc(N4CCNCC4)c3o2)cc1`, the growth is 41.7% with DU-145 prostate; -53.1% (active) in the test on K-562 leukemia; 107% in the test with MALME-3M melanoma; -29.1% (active) in the test on MDA-MB-231 breast; 109% with RXF 393 renal; 96.7% in the test with SF-268 CNS. For the same molecule, the growth in the test with SF-295 CNS is 91.6%; with SF-539 CNS, -72.3% (active); in the test on UACC-257 melanoma it was 105%; in the test with M14 melanoma it was -70.9% (active).
With `Cc1ccc(CNc2ccc(Cl)cc2NCc2ccc(C)c(O)c2)cc1O`, the growth is 23.4% with DU-145 prostate; 12.3% with K-562 leukemia; -3.38% (active) with MALME-3M melanoma; -52.2% (active) with MDA-MB-231 breast; 21.2% in the test on RXF 393 renal; 28.3% in the test with SF-268 CNS. In addition, the growth with SF-295 CNS was 74.2%; with SF-539 CNS, 25.8%; with UACC-257 melanoma it was 46.2%; with M14 melanoma, 25.3%.
Turning to `OB(O)c1cccc(-c2nc3ccc4[nH]ncc4c3c3c2CCCC3)c1`, the growth in the test on DU-145 prostate was 50.3%; in the test on K-562 leukemia, 52.6%; with MALME-3M melanoma, 120%; in the test with MDA-MB-231 breast, 26.1%; in the test on RXF 393 renal it was 13.6%; in the test on SF-268 CNS, 37.9%. For the same molecule, the growth with SF-295 CNS was 71.6%; with SF-539 CNS, 20.9%; in the test on UACC-257 melanoma it was 103%; in the test on M14 melanoma, 64.8%.
With `Cc1nc(N2CCOCC2)sc1S(N)(=O)=O`, the growth in the test on DU-145 prostate was 105%; in the test on K-562 leukemia, 110%; in the test with MALME-3M melanoma it was 96%; in the test with MDA-MB-231 breast, 101%; in the test with RXF 393 renal it was 103%; in the test on SF-268 CNS it was 94%. In addition, the growth in the test with SF-295 CNS was 94.1%; in the test on SF-539 CNS it was 98%; with UACC-257 melanoma, 97.4%; with M14 melanoma it was 103%.
For the molecule `COc1cc(/C=C\c2cc(/C=C\c3ccc(O)c(OC)c3)n(C(=O)COc3ccc(Cl)cc3Cl)n2)ccc1O`, the growth is 16.5% with DU-145 prostate; 4.41% (active) in the test with K-562 leukemia; 12.1% in the test with MALME-3M melanoma; 10.1% with MDA-MB-231 breast; -9.98% (active) in the test with RXF 393 renal; 20.2% in the test with SF-268 CNS. The growth in the test on SF-295 CNS is 23.1%; in the test on SF-539 CNS it was 8.64% (active); with UACC-257 melanoma, 41.9%; in the test on M14 melanoma, 4.34% (active).
`COc1ccc(C(c2cc(OC)c(OC)c(OC)c2)N2CCN(c3ccccc3)CC2)cc1` (stereo not given): the growth in the test with DU-145 prostate was 113%; with K-562 leukemia it was 41.6%; in the test on MALME-3M melanoma, 99.7%; with MDA-MB-231 breast, 92.3%; in the test with RXF 393 renal, 96.2%; in the test on SF-268 CNS it was 95.8%. Moreover, the growth is 92.3% with SF-295 CNS, 94.4% in the test with SF-539 CNS, 81.3% in the test on UACC-257 melanoma and 76.3% in the test with M14 melanoma.
